Compound activity as filed in PubChem.
Pf growth 48h = inhibits P. falciparum growth in the first generation, 48 h. P. falciparum luciferase growth in erythrocytes, 48 h. hit rate 5.9% among 310,000. Potency, µM (highest dose often 28.7 µM), actives largely listed as inhibitors
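Firefly luciferase activity from engineered P. falciparum reports growth; inhibitors lower the luminescent signal. Cultures contained 2% hematocrit erythrocytes at 0.1% final parasitemia.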
Cycloheximide cs = affects cycloheximide protein synthesis inhibition readout, counter-screen. hit rate 12% among 300,000. cell reporter, cycloheximide protein synthesis inhibition counterscreen. max response, %; in the data active = max response mostly above about 13%, no sharp cut-off; inactive = mostly below about 14%; also: read at 38.3 µM for the half of the compounds with a filed dose
Pf growth 96h = P. falciparum growth inhibition at 96 hour, primary screen for plastid delayed-death inhibitors | P. falciparum luciferase reporter growth, 96 h | Potency, µM (doses to about 28.7 µM), hits mostly inhibitors | hit rate 6.9% among 320,000 | AID 504834
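96 h incubation, 37 C, 5% CO2, of luciferase-reporter P. falciparum-infected RBCs (2% hematocrit, 0.05% parasitemia final) with test compounds; endpoint luminescence.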
Shiga inhibitor = inhibitors of Shiga toxin in Vero cells; Vero cells, Shiga toxin protein synthesis inhibition reporter; inhibition, % at 38.7 µM; hit rate 9.2% among 290,000; in the data active = inhibition mostly above about 28%, no sharp cut-off; inactive = mostly below about 43%
Lassa entry inh = Lassa virus entry inhibition | Lassa virus pseudotype entry inhibition, cell reporter | Potency, µM (titrated, usually from 37.9 µM), usual class: inhibitors | hit rate 1.2% among 300,000 | AID 540256; calls by dose curve; tested in HEK293 cells; also: nearly all actives have a fitted effect of over 50% in size
MARV entry inh = blocks Marburg virus binding to or entry into cells; Potency, µM (series often up to 37.8 µM), most hits filed as inhibitors; Marburg virus pseudotyped entry inhibition, cell reporter; hit rate 1.8% among 300,000; calls by dose curve; tested in HEK293 cells
Of the large screens only hits and unclear results are named; the others gave an inactive call; ! = not active in a repeat. Most compounds without a hit are left out; they make up all but 19% or so of the library. Unless noted, calls follow the shape of the dose curve; as a rule, active = well fitted inhibition curve with a large enough effect; inconclusive = small, poorly fitted or top-dose-only effect, or another doubt; inactive = no such curve, though single readings can be large or run the other way.

C=CCSc1nc2c(sc3nc(C)cc(C)c32)c(=O)[nH]1	none
O=c1[nH]c(C2CCN(S(=O)(=O)c3ccc4c(c3)OCCO4)CC2)nc2c1nnn2Cc1ccccc1F	Pf growth 48h inconclusive, Pf growth 96h 13µM (no result: Lassa entry inh, MARV entry inh)
Cc1ccc2oc(C(=O)Nc3sc4c(c3C(=O)NCC3CCCO3)CCC4)cc(=O)c2c1 (stereo not drawn)	none (no result: Pf growth 48h, Cycloheximide cs, Pf growth 96h, Shiga inhibitor)
Cc1cc(C)cc(C(=O)N(CCc2ccccc2)C2CC3CCC(C2)N3C)c1 (stereo not drawn)	Pf growth 96h inconclusive, Lassa entry inh inconclusive, MARV entry inh 3.2µM
CCCCN1C(=O)/C(=C2\SC(N3CCCCC3)=NC2=O)c2ccccc21	Cycloheximide cs 26, Shiga inhibitor 57
COc1ccc(C(=O)N2N=C(c3cccs3)CC2c2ccccc2O)cc1 (stereo not drawn)	Pf growth 48h inconclusive, Pf growth 96h inconclusive, Lassa entry inh inconclusive, MARV entry inh inconclusive
CCC(=O)NC1CC(=O)N(c2ccc3c(c2)OCCO3)C1 (stereo not drawn)	none (no result: Pf growth 48h, Cycloheximide cs, Pf growth 96h, Shiga inhibitor, MARV entry inh)
CSc1ccc(CN(C)C(C)C(=O)Nc2ccc(F)c(F)c2F)cc1 (stereo not drawn)	none (no result: Lassa entry inh, MARV entry inh)
O=C(N/N=C/c1ccc(Br)o1)c1cccnc1	none
O=C(/C=C/c1ccc(Cl)cc1)NC(=S)Nc1ccc(NC(=O)c2ccco2)cc1	Pf growth 96h 14.7µM, Lassa entry inh 1.58µM, MARV entry inh inconclusive
COc1cc2c(cc1OC)/C(=C/C(=O)c1ccc(F)cc1)NCC2	Pf growth 48h inconclusive, Pf growth 96h 11.7µM, Lassa entry inh inconclusive
O=c1[nH]c(/C=C/c2ccc(Br)cc2)nc2ccccc12	Cycloheximide cs 45, Shiga inhibitor 85 (no result: Lassa entry inh, MARV entry inh)
CCc1ccc(Nc2ncnc3nc[nH]c23)cc1	Cycloheximide cs 27, Shiga inhibitor 62, Lassa entry inh inconclusive, MARV entry inh inconclusive
CC(C)CCOP(=O)(c1ccc(N(C)C)cc1)C(O)c1ccccc1F (stereo not drawn)	Pf growth 48h 2.9µM, Pf growth 96h inconclusive, MARV entry inh inconclusive
O=c1[nH]c(/C=C/c2ccccc2[N+](=O)[O-])nc2ccccc12	MARV entry inh inconclusive
Cc1ccc(-n2c(SCC(=O)N3CCCCC3)nc(O)cc2=O)cc1	none
O=C(NCCCN1CCOCC1)c1ccc2nc(Cc3ccccc3F)oc2c1	Cycloheximide cs 22
CCOc1ccccc1NC(=O)Cn1c(-c2ccc(Cl)cc2)noc1=O	Pf growth 48h 1.7µM, Pf growth 96h 4.1µM (no result: Lassa entry inh, MARV entry inh)
c1ccc(-c2cc(N3CCOCC3)nc(-c3ccccc3)n2)cc1	none
Cc1ccccc1NC1=C/C(=N\S(=O)(=O)c2ccc(C(=O)O)cc2)c2ccccc2C1=O	Pf growth 48h 2.6µM, Pf growth 96h inconclusive, Shiga inhibitor 36, Lassa entry inh inconclusive, MARV entry inh 8.9µM
CC1(C)Cc2nc3oc4c(N5CCOCC5)ncnc4c3cc2CO1	none
Nc1nc(CN2CCN(c3ccccn3)CC2)nc(Nc2ccc(F)cc2)n1	Lassa entry inh inconclusive, MARV entry inh 2.59µM (no result: Pf growth 96h)
COc1cccc(N2CCN(Cc3nc(N)nc(Nc4ccccc4OC)n3)CC2)c1	Pf growth 48h inconclusive, Pf growth 96h 0.329µM
CCC(CC)c1nnc(NC(=O)c2ccc3ccccc3n2)s1	Cycloheximide cs 37.7, Shiga inhibitor 105.0, Lassa entry inh inconclusive, MARV entry inh inconclusive
CCC(C(=O)O)C1CCC(C)C(C(C)C(O)C(C)C(=O)C(CC)C2OC3(C=CC(O)[C@@]4(CC[C@](C)(C5CC[C@@](O)(CC)C(C)O5)O4)O3)C(C)CC2C)O1 (stereo partly drawn)	Pf growth 48h 0.43µM, Pf growth 96h 0.21µM (no result: Cycloheximide cs, Shiga inhibitor, Lassa entry inh, MARV entry inh)
CC(C)CN1CCC(=O)N([C@H](CSc2ccccc2)Cc2ccccc2)CC1	Pf growth 48h inconclusive, Pf growth 96h 13.1µM (no result: Lassa entry inh, MARV entry inh)
CCOc1ccc(C2C(C(=O)c3cccs3)=C(O)C(=O)N2Cc2cccnc2)cc1 (stereo not drawn)	none
CC(=O)NNC(=S)NC(=O)c1ccc(C)cc1	Pf growth 96h inconclusive
O=C1C=C(NCc2ccccc2)C2(CCCCC2)O1	none
COc1ccc(C(=O)O/N=C(\C)c2ccccc2)cc1	none
CCN(CC)S(=O)(=O)c1cccc(NN=c2c(=O)c3ccccc3c2=O)c1	none
COc1ccc(C2CC2/C(=N/OC(=O)c2cccs2)c2ccccc2)cc1 (stereo not drawn)	Cycloheximide cs 29, Lassa entry inh inconclusive, MARV entry inh inconclusive (no result: Pf growth 96h)
Cc1cc(C)cc(N(C(=O)C2CCCC2)C2C=CS(=O)(=O)C2)c1 (stereo not drawn)	Pf growth 96h inconclusive
Cn1c2c(c(=O)n(C)c1=O)C(C(F)(F)F)(C(F)(F)F)N=C(CCC1CCCCC1)N2	Pf growth 48h inconclusive, Pf growth 96h 12µM, Lassa entry inh 2.6µM, MARV entry inh 11µM
CCOC(=O)N1CCN(C(=O)c2cc3c(s2)-c2c(C)cccc2OC3)CC1	none (no result: Lassa entry inh, MARV entry inh)
CCn1c(NCc2ccccc2NS(=O)(=O)c2ccc(C)cc2)nc2ccccc21	Lassa entry inh inconclusive, MARV entry inh 21µM
CN(C)C(=O)CS(=O)(=O)c1ccc(Cl)cc1	Pf growth 48h inconclusive
COC(=O)c1ccc(CN2CCCC(CO)(Cc3ccc(F)cc3F)C2)cc1 (stereo not drawn)	MARV entry inh inconclusive
O=C(N/N=C/c1ccccc1Cl)c1ccncc1	none (no result: Lassa entry inh, MARV entry inh)
CC(C)(C)c1ccc2c(c1)N(CC(=O)N1CCCC1)C(=O)CO2	Pf growth 48h 12µM (no result: Lassa entry inh, MARV entry inh)
C/C(=N\NC(=O)c1nnn(-c2nonc2N)c1C)c1ccc(-c2ccccc2)cc1	Pf growth 96h inconclusive
COc1ccc(CN2CCN(C(=O)c3ccc(S(=O)(=O)N4CCCCCC4)cc3)CC2)cc1F	Pf growth 48h 13.1µM, Pf growth 96h inconclusive, Lassa entry inh inconclusive, MARV entry inh inconclusive (no result: Cycloheximide cs, Shiga inhibitor)
CCOC(=O)COc1ccc2ccccc2c1/C=C/[N+](=O)[O-]	Pf growth 48h inconclusive, Lassa entry inh inconclusive, MARV entry inh 4.5µM
N#Cc1nc(-c2ccc(Cl)cc2)oc1NCC1CCCO1 (stereo not drawn)	Cycloheximide cs 20.7, Shiga inhibitor 107.7, MARV entry inh inconclusive
Cc1ccc(C(=O)Nc2ncc([N+](=O)[O-])s2)cc1	none (no result: Lassa entry inh, MARV entry inh)
Cc1cc(C)n2nc(SCC(=O)N/N=C/c3ccc(F)cc3)nc2n1	Lassa entry inh inconclusive
CC(C)Sc1nnc(NC(=O)c2ccc3c(c2)OCO3)s1	Cycloheximide cs 24, Shiga inhibitor 56, Lassa entry inh inconclusive
Cc1cccc(NC(=O)CSc2ncnc3nc[nH]c23)c1	none
CC(/C=N/NC(=O)c1cccnc1)=C\c1ccccc1	Cycloheximide cs 49, Shiga inhibitor 84
Cc1csc(NC(=O)c2ccc3ccccc3n2)n1	Cycloheximide cs 42.1, Shiga inhibitor 98.1, Lassa entry inh inconclusive, MARV entry inh inconclusive (no result: Pf growth 48h)
C=CCn1c(COc2ccc(Cl)cc2)nnc1SCC(=O)N/N=C/c1cccc(O)c1	none
COc1ccc(-c2cc(-c3ccccc3)nc(SCC(=O)CC(=O)OC(C)C)c2C#N)cc1	none (no result: Pf growth 48h, Cycloheximide cs, Pf growth 96h, Shiga inhibitor)
COc1ccc(-c2ccc(CN3C(C(C)C)C(=O)N(Cc4cn(CCC5OCCO5)nn4)CCS3(=O)=O)cc2)cn1 (stereo not drawn)	none (no result: Pf growth 48h, Cycloheximide cs, Pf growth 96h, Shiga inhibitor, MARV entry inh)
COc1ccc(CNC(=O)CSc2nnc(NC(=O)C3CC3)s2)cc1	none
O=C(O)CNC(=S)N(Cc1ccccc1F)C1CCCCC1	Pf growth 96h inconclusive
CN(C)CCC=C1c2ccccc2CCc2ccccc21	Pf growth 48h 15µM, Pf growth 96h inconclusive, Lassa entry inh 9.2µM, MARV entry inh 12µM!
Cc1ccccc1Oc1ccccc1N	Pf growth 96h inconclusive
CSc1ccc2c(c1)N(CCC1CCCCN1C)c1ccccc1S2 (stereo not drawn)	Pf growth 48h 9.3µM, Pf growth 96h inconclusive, Lassa entry inh 5.2µM, MARV entry inh 10µM
